From PubChem
Compounds with a hit are over-represented: about 12% of the library has one in this group of screens.
Pf growth 48h – inhibits P. falciparum growth in the first generation, 48 h. 5.9% of 310,000 active. P. falciparum luciferase growth in erythrocytes, 48 h. Potency, µM (doses to about 28.7 µM), without a hit: at the top dose activity change, negative = inhibition, usual class: inhibitors; also: % is scaled to controls: 0 for no effect and ±100 for the full control effect
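Luminescence readout; reporter = integrated firefly luciferase in P. falciparum. RBC culture at 2% hematocrit, 0.1% parasitemia final, 37 C/5% CO2; decreased signal taken as growth inhibition.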
HCV inh – blocks hepatitis C virus. Huh7.5.1 HCVcc-Cre infection, luciferase reporter, 44 h. Potency, µM (series often up to 41.8 µM), for the others: at the top dose activity change, negative = inhibition, hits mostly inhibitors. 3.4% of 340,000 active. AID 651820; also: % is scaled to controls: 0 for no effect and ±100 for the full control effect
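Whole-lifecycle infectious HCVcc-Cre system; cells 1,000/well, compound then virus (~0.5 moi) added 4 h after plating, 44 h culture. Luciferase read 15 sec following 15 min substrate incubation, room temp.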
SARS PLP yeast – inhibitors of SARS-CoV papain-like protease in yeast. Potency, µM (top dose mostly 32.9 µM), without a hit: at the highest dose activity, positive = growth rescue, hits mostly activators. 0.19% of 330,000 active. S. cerevisiae expressing SARS-CoV PLpro, growth rescue; calls by dose curve; also: 0% is about no effect; nearly all actives have a fitted effect of over 55% in size
AMA1 RON2 block – disrupts binding of P. falciparum AMA1 to RON2. AlphaScreen AMA1-biotinylated RON2 peptide binding. Potency, µM (titrated, usually from 58.2 µM), without a hit: at the top dose activity change, negative = inhibition, most hits filed as inhibitors. 0.2% of 360,000 active;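 also: 0% = vehicle wells and -100% = peptide control; nearly all actives have a fitted effect of over 45% in size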
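AMA1 (3D7) with his tag at 25 nM final met compounds first, then biotinylated RON2 peptide at 25 nM; detection used donor plus acceptor beads, 10 µg/mL apiece, read by AlphaScreen after 30 min at room temperature.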
NS1 inh – influenza NS1 inhibition. Potency, µM (doses to about 46.1 µM), for inactives: top-dose activity, positive = more growth. 0.4% of 270,000 active. AID 2326; calls by dose curve; also: actives are rising curves; nearly all actives have a fitted effect of over 50% in size
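In this qHTS, NS1 from influenza A is expressed in budding yeast, where it slows growth. Cells are switched from glucose to 2% galactose medium (pH 6.0, -URA), treated with compound, and growth recovery is read at OD600.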
Pf growth 96h – P. falciparum growth inhibition at 96 hour, primary screen for plastid delayed-death inhibitors. P. falciparum luciferase reporter growth, 96 h. Potency, µM (series often up to 28.7 µM), for the others: top-dose activity change, negative = inhibition, most hits filed as inhibitors. 6.9% of 320,000 active. AID 504834; also: % is scaled to controls: 0 for no effect and ±100 for the full control effect
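P. falciparum expressing integrated firefly luciferase grown in erythrocytes (2% hematocrit, 0.05% parasitemia final) with compounds for 96 hours at 37 C, 5% CO2. Growth inhibition read as loss of luminescence after adding luciferase detection reagent.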
Active calls of the source: *; i = inactive; ? = inconclusive; · = no result shown; [ ] = dose if it differs, or a comment. Unless noted, calls follow the shape of the dose curve; as a rule, active = well fitted curve in the direction sought with a large enough effect; inconclusive = small, poorly fitted or top-dose-only effect, or another doubt; inactive = no such curve, though single readings can be large; an effect the other way counts as inactive or inconclusive. Potency is read from the fitted curve at half-maximal effect.

SMILES | Pf growth 48h | HCV inh | SARS PLP yeast | AMA1 RON2 block | NS1 inh | Pf growth 96h
C/C(=C/CCC(C)(O)C1CC[C@@]2(C)[C@@H]3CC=C4[C@@H](CC[C@H](O[C@H]5O[C@@H](CO)[C@H](O)[C@@H](O)[C@@H]5O)C4(C)C)[C@]3(C)C(=O)C[C@]12C)CO[C@@H]1O[C@H](CO)[C@@H](O)[C@H](O)[C@H]1O (some centres undefined) | · | 2% | 3% | 6% | · | ·
CCCCCCNC(=O)CCCCCNS(=O)(=O)c1ccc(Br)cc1 | ? | -13% | 1% | 15% | · | 65%
NC1=NC[C@H](c2ccccc2)N1CCc1cc(C(F)(F)F)cc(C(F)(F)F)c1 | 13µM* | ? | -2% | -4% | -1% | 3.7µM*
CC(=O)Nc1cc2c(cc1NC(=O)Cn1nc(-c3ccc(F)cc3)ccc1=O)OCCO2 | 23% | -10% | 1% | 7% | -19% | -16%
O=C(NCc1ccccn1)C(C(=O)c1ccc(F)cc1)n1ccccc1=O (centres undefined) | 7% | 5% | 4% | 59% | -4% | 13µM*
O=C(CCNC(=O)c1ccc(Br)cc1)NC1CCCc2ccccc21 (centres undefined) | ? | -22% | -2% | -9% | · | 3%
O=C(NCc1ccc(Cl)cc1)C1CCN(S(=O)(=O)c2ccc(F)cc2)CC1 | -4% | -17% | 0% | 0% | -7% | 23%
Cc1ccccc1N=C1c2ccccc2C(=O)C1[N+](=O)[O-] (centres undefined) | 5% | 13% | -1% | -4% | 8% | 25%
CC(C)(C)CC(=O)NC(=S)NCCc1ccccc1 | -12% | -7% | 27% | 41% | -4% | 12µM*
O=C(NCCCN1CCc2ccccc2C1)C1CCN(c2nnc(-n3cccc3)s2)CC1 | 4.1µM* | ? | 2% | -4% | ? | ?
O=C(CN1N=C(c2ccccc2)CCC1=O)NCCCN1CCc2ccccc2C1 | -12% | -12% | 13% | -2%[11.6 µM] | 15% | -4%
COc1ccc(C2c3ccsc3CCN2C(=O)NC(C)(C)C)cc1 (centres undefined) | -9% | 22µM* | 1% | 12% | -3% | ?
c1ccc(Oc2cnc3ccccc3n2)cc1 | 10% | 2% | 2% | -10% | 0% | 3%
COc1ccc(S(=O)(=O)N2CCc3ccccc32)cc1C(=O)O | 1% | 2% | 0% | 11% | 12% | 91%
Cc1nnc(SCC(=O)N2CC(C)OC(C)C2)n1-c1ccccc1 (centres undefined) | 0% | 2% | 5% | 9% | -3% | -5%
Cc1ccc(Cn2ccc(NC(=O)CCSc3nc(-c4ccco4)cc(C(F)(F)F)n3)n2)cc1 | 10µM* | 11µM* | -3% | 14% | 14% | ·
COc1ccccc1C(CNC(=O)c1cccc(S(=O)(=O)N2CCCc3ccccc32)c1)N(C)C (centres undefined) | · | ? | · | -1%[11.6 µM] | · | ·
O=C(Nc1cc(S(=O)(=O)N2CCOCC2)ccc1N1CCCC1)c1ccc(Cl)cc1 | 15µM* | ? | -2% | -4% | · | ?
CCN(CC)C(=O)c1nc(-c2cccc3ccccc23)no1 | · | · | · | 24% | · | ·
CCOc1ccc(Cl)cc1/C=N/NC(N)=O | 30% | 14µM* | 0% | 2% | 6% | 26%
CC(=O)Nc1ccc(SC[C@H](Cc2ccccc2)N2CC[C@@H](C(C)(C)C)CCC2=O)cc1 | 1.9µM* | ? | 4% | -15% | · | ?
Nc1c(/C=C2/C=CC(=O)C(O)=C2)c(=O)nc2sc(CC(=O)N3CCCC3)nn12 | -2% | -13% | 1% | 5% | 26% | 1%
O=C(COC(=O)c1ccccc1Cc1ccccc1)NC1CCS(=O)(=O)C1 (centres undefined) | 4% | -11% | -5% | -12% | 9% | 0%
COc1cc(NC(=O)CN2C(=O)NC(C)(c3ccc4ccccc4c3)C2=O)c(C)cc1[N+](=O)[O-] (centres undefined) | ? | ? | 7% | 1%[11.6 µM] | ? | ?
CCN(CC)S(=O)(=O)c1ccc(Cl)c(C(=O)NCC2CCCO2)c1 (centres undefined) | -5% | 18% | 19% | 3% | 1% | 10µM*
SMILES | Pf growth 48h | HCV inh | SARS PLP yeast | AMA1 RON2 block | NS1 inh | Pf growth 96h
Cc1cccc(C)c1NC(=O)C(c1ccc([N+](=O)[O-])cc1)N(C)C(=O)c1ccccn1 (centres undefined) | 47% | 4% | 13% | 10% | 20% | 19%
CCCC(=O)NC(c1ccc(N(C)C)cc1)c1c(O)ccc2ccccc12 (centres undefined) | ? | 2% | 1% | ? | 1% | 12µM*
O=C(CC1CCCC1)Nc1ccc(Cl)c(S(=O)(=O)N2CCOCC2)c1 | · | 11µM* | 0% | 7% | · | ·
O=C(O)CCSCc1ccccc1 | · | · | · | · | 3% | ·
Cn1c(SCC(=O)Nc2ccc3nc(SCC(=O)N4CCCC4)sc3c2)nnc1-c1ccccc1 | 9.3µM* | -23% | 3% | -9% | 17% | 3.3µM*
C[C@H](NC(=O)c1nc[nH]c1C(=O)N[C@@H](C)c1ccccc1)C(=O)OC(C)(C)C | ? | -24% | 1% | 133% | 1% | ?
CC1CCN(S(=O)(=O)c2ccc3c(c2)C(=NO)c2cc(S(=O)(=O)N4CCC(C)CC4)ccc2-3)CC1 | ? | 2µM* | -2% | -22% | 30% | 5.9µM*
CCC(C)Sc1ccc([C@H]2N[C@@](Cc3ccccc3)(C(=O)OC)[C@H]3C(=O)N(C)C(=O)[C@@H]23)cc1 (some centres undefined) | 1µM* | ? | 9% | -11% | · | ?
Cc1ccc2nc(-c3ccc(NC(=O)Cc4cccs4)cc3)[nH]c2c1 | ? | 11µM* | 8% | -8% | -1% | 4.1µM*
COc1ccc(-c2cc(-c3ccc(OC)cc3)[nH]n2)cc1 | · | ? | -10% | -4% | -61% | -15%
COc1ccc(NC(=O)COc2cccc(C(F)(F)F)c2)cn1 | ? | 19% | -4% | -1% | · | 0%
CC(CCc1ccccc1)NC(=O)C1CCN(S(=O)(=O)N2CCCCC2)CC1 (centres undefined) | ? | ? | 3% | 1% | 2% | 1µM*
CCN(CC)S(=O)(=O)c1ccc(C)c(NC(=O)CNc2cccc(S(=O)(=O)N3CCOCC3)c2)c1 | ? | ? | -3% | -7% | · | ?
CCN(Cc1ccccc1)c1ccc(N=Nc2nn(C)c(C)c2[N+](=O)[O-])cc1 | 1.7µM* | ? | 11% | 10µM* | ? | ?
O=C(Nc1cccnc1)c1ccc(Cl)c(S(=O)(=O)N2CCCCC2)c1 | -16% | ? | -4% | 0% | -8% | ?
CCCc1nc(SCC(=O)c2ccccc2)c2c(=O)n(C)c(=O)n(C)c2n1 | ? | 11µM* | -2% | -4% | -10% | ?
CCOC(=O)c1cnc(SCc2cccc3ccccc23)nc1N | · | ? | 10% | 16% | -1% | 4.7µM*
